# Measured values published in publication PMC4336329 (PLoS ONE, 2015).
# In all, about 310,000 compounds went through this assay and about 14,000 (4.5%) showed an effect of 50% or more. The effect is printed as a negative number. Only a selection was taken, and strong results are over-represented in it overall.
# Molecular target: human ether-à-go-go-related gene (hERG) potassium channel (human, UniProt Q12809)
# Assay: primary screen, population patch clamp on CHO cells stably expressing hERG; higher = less effect of the substance
# 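Further: peak tail current of the secondary pulse compared with the same well before compound.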
# Sequence of human ether-à-go-go-related gene (hERG) potassium channel (Q12809 whole entry, looked up): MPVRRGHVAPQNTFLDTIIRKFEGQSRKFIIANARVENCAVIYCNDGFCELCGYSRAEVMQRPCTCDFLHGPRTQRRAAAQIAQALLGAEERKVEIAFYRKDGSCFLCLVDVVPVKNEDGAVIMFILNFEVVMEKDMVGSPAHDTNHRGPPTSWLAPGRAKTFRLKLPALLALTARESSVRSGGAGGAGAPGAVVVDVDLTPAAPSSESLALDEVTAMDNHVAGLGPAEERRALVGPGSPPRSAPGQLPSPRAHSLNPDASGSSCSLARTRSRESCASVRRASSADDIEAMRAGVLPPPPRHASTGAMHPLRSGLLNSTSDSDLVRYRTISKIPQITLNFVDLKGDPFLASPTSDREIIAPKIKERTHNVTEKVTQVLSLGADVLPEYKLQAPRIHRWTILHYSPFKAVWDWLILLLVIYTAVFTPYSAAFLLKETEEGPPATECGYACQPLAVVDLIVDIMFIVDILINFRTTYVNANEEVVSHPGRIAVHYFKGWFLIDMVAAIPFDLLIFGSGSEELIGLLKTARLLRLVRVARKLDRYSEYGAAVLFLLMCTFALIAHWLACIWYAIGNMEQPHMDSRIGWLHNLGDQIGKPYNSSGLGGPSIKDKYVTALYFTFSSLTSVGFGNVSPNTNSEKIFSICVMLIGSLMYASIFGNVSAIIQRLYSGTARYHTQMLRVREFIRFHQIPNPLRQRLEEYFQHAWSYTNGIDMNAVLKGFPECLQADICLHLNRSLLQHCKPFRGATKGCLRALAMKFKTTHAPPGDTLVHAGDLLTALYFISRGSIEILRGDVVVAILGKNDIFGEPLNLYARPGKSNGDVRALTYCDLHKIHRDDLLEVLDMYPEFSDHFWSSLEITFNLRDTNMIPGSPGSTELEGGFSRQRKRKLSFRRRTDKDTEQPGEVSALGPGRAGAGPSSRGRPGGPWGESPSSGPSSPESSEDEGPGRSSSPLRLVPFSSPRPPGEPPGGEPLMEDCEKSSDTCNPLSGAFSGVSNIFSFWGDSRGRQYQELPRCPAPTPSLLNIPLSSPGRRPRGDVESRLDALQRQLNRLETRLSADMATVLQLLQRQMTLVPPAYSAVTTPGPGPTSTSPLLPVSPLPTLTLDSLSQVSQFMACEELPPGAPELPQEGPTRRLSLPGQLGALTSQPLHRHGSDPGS
row,Compound,"hERG current change (%, negative = inhibition) at 10uM [%]"
1,O=C(COC(=O)c1cccc2ccccc12)NCCCc1ccccc1,0.562
2,CCOc1ccc2[nH]c3c(N4CCc5ccccc5C4)ncnc3c2c1,5.49
3,Cc1ccc2c(c1)c1c3n2CCN(CCC(=O)O)C3CCC1 (centres unmarked),-3.49
4,COc1cccc(/C=C2\SC(=O)NC2=O)c1OCc1ccc(C(=O)O)cc1,9.69
5,CNC(=S)NC1CC2CCC(C1)N2Cc1ccccc1 (centres unmarked),-16.5
6,O=C(CCc1ccccc1)NCc1ccccc1,-8.04
7,O=C(COC(=O)c1cnccn1)NCc1ccc(Cl)cc1,-3.54
8,CC(C)C[C@@H](N)c1nnc(SCC(=O)c2ccc(Cl)cc2)o1.Cl,-37.1
9,COc1ccc(NC(=O)CSc2nc(=O)n(CCN(C)C)c3c2CCCC3)cc1OC,-11.5
10,CC(C)Oc1ccc(OCCCN2CCCCCC2)cc1.O=C(O)C(=O)O,-54.8
11,COc1ccc(C(=O)N/N=C\c2ccoc2)cc1,20.8
12,Cc1ccc(-n2c(=O)[nH]c3cc(C(=O)NC4CCN(Cc5ccccc5)CC4)ccc3c2=O)cc1,11.2
13,Cc1ccc(NC(=O)c2cc([N+](=O)[O-])ccc2N2CCOCC2)cc1S(=O)(=O)N1CCOCC1,-46
14,CCOC(=O)c1cc(CC)sc1NC(=O)C1CC1,-7.16
15,COc1ccc(CNC(=O)C(=O)NCc2cccnc2)cc1,-6.16
16,CSc1ccc(S(=O)(=O)NCc2ccccc2)cc1,13.1
17,CCCCn1c(=O)c(F)cn(Cc2ccc(OC)c([N+](=O)[O-])c2)c1=O,-25.2
18,O=C(/C=C/c1c(F)cccc1Cl)c1ccc(O)cc1,1.1
19,COC(=O)c1cc(Br)c(=O)n(-c2ccc(F)cc2)c1,-63.9
20,COc1ccc(-c2cc(COc3ccccc3)on2)cc1,36.1
21,Cc1cccc(OCCn2c(=O)sc3ccccc32)c1,-3.38
22,Cc1cc(C(=O)OCC(=O)Nc2cccc(S(=O)(=O)N3CCOCC3)c2)c(C)o1,-19.6
23,O=C(c1ccco1)N1CCN(Cc2cc(=O)c(OCc3ccccc3)co2)CC1,-25.5
24,Cn1c(SCC(=O)O)nnc1-c1ccc(NC(=O)c2ccc(Cl)c(Cl)c2)cc1,7
25,CCOC(=O)N1CCC(NC(=O)CS(=O)Cc2nc(-c3ccc(Cl)cc3)oc2C)CC1 (centres unmarked),-47.4
26,COCCCNC(=O)C1CCC(CNS(=O)(=O)c2ccc(C)cc2)CC1 (centres unmarked),14
27,COc1ccc(NC2=C(NC(C)=O)C(=O)c3ccccc3C2=O)cc1,13.5

row,Compound,"hERG current change (%, negative = inhibition) at 10uM [%]"
1,Cc1ccccc1OCCCCCCN1CCNCC1.O=C(O)C(=O)O,-1.56
2,CC(=O)N1CCOc2ccc(S(=O)(=O)N3CCC(C(=O)NCc4ccc(F)cc4)CC3)cc21,4.09
3,CC(C)N(Cc1nccn1C)C(=O)c1cc(COc2ccc(F)cc2Cl)on1,0.188
4,Cc1[nH]c2ccccc2c1C(=O)CN1CC=C(c2ccccc2)CC1,-52.4
5,Cc1cccc(NS(=O)(=O)c2c(C)nc3scc(C)n3c2=O)c1,-65.2
6,COc1ccc(NC(=O)C(F)(F)F)cc1OC,15.1
7,CC1CC(C)CN(S(=O)(=O)c2ccc3oc(=O)ccc3c2)C1 (centres unmarked),-59.5
8,Cc1occc1-c1nnc(SCC(=O)N2CCN(c3ccccc3)CC2)n1C,-27.8
9,COc1ccc(CCC(=O)N2CCCC(Nc3ccc(OC)cc3)C2)cc1 (centres unmarked),-6.96
10,COc1ccc(CCNC(=O)c2cc3c(=O)n4ccccc4nc3n(CCN3CCOCC3)c2=N)cc1,-77.8
11,O=C(NC1CCN(Cc2ccccc2Cl)CC1)c1ccccc1,-65.2
12,CC(C)(C)OC(=O)N1CCC(CNC(=O)c2cccs2)CC1,10.9
13,CN(CC(=O)Nc1ccccc1Cl)C(=O)COC(=O)c1nc(Cl)ccc1Cl,-20
14,COc1cc(NC(=O)COc2cccc3c2OC(C)(C)C3)cc(OC)c1OC,-6.09
15,CN(C)c1ccc(/C=C(\NC(=O)c2ccccc2)C(=O)NCCCn2ccnc2)cc1,-9.78
16,CC(=O)c1ccc(Nc2cc(C)nc3ccccc23)cc1,-31.3
17,O=C(NC1CCCCC1)C(c1ccncc1)N(Cc1ccccc1)C(=O)c1ccc(-c2ccccc2)[nH]1 (centres unmarked),4.6
18,COc1ccc(C(=O)CC(=O)C(=O)Nc2ccc(OC)c(Cl)c2)cc1,12.9
19,COc1ccccc1C(=O)Nc1ccccc1C(=O)NC1CCCCC1,-1.19
20,COc1cc(C2c3c(-c4ccccc4)n[nH]c3C(=O)N2c2ccc(C(=O)O)cc2)ccc1O (centres unmarked),8.38
21,Cc1cc(=O)oc2cc(OCCSCCN3CCCCC3)ccc12,-16.5
22,COc1ccc(C(=O)N2CCN(Cc3ccccn3)CC2)cc1.O=C(O)C(=O)O,-5.82
23,Cc1cc(C)nc(OC(C(=O)O)C(OCc2ccccc2)(c2ccccc2)c2ccccc2)n1 (centres unmarked),21.7
24,CCN1CCCC1CN(Cc1cc2ccc(C)cc2[nH]c1=O)C(=S)Nc1ccccc1OC (centres unmarked),46.7
25,Cc1ccc(S(=O)(=O)N(CC(=O)NCC2CCCO2)Cc2cccc(C)c2)cc1 (centres unmarked),-60.5
26,NC(=O)CC(NC(=O)c1cccc(Br)c1)c1ccc(NC2CCCCCCCCCCC2)c([N+](=O)[O-])c1 (centres unmarked),5.21
